Measurements taken from PubChem BioAssay (Tox21).
Inconclusive results are not listed. Calls of active or inactive are those of the source. Unless noted, the call rests on the fitted dose curve; in most records, active means well fitted curve in the direction sought with a large enough effect in the repeat runs; inconclusive means weak or mixed curves; inactive means no such curve, though single readings can be large; an effect the other way counts as inactive or inconclusive.

What was measured:
[1] = target: Retinoic acid receptor RXR-alpha (Homo sapiens) (UniProt P19793); test: qHTS assay to identify small molecule agonists of the RXR signaling pathway (AID 1159527; calls by dose curve; further: nearly all actives have a fitted effect of over 35% in size); settings: HEK293T RXRa-UAS-bla, beta-lactamase ratio, 16 h; series mostly up to 76.8 µM
Chain of Retinoic acid receptor RXR-alpha (Homo sapiens) (P19793 whole entry, looked up): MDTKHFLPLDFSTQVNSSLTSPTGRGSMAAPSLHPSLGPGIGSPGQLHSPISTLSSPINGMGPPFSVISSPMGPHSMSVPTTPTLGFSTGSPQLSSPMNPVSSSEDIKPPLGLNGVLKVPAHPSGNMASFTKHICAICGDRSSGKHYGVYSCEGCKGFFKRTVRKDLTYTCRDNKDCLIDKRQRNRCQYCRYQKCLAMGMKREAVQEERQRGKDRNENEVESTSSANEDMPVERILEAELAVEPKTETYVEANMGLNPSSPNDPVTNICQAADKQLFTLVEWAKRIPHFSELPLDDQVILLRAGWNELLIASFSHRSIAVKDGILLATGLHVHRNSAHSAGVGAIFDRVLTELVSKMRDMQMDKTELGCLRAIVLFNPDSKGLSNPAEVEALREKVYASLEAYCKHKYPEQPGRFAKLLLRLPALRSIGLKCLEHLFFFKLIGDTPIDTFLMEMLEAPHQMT
Method in brief: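 Fluorescence ratio readout (460 vs 530 nm) from GeneBLAzer RXR-alpha HEK 293T cells after 16 hr compound treatment; cells seeded 5 hr beforehand in low-serum, charcoal-stripped medium.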

[2] = qHTS assay to identify small molecule agonists of the RXR signaling pathway - cell viability counter screen (AID 1159529); settings: RXR-alpha-bla HEK293T viability, CellTiter-Glo, 16 h; series mostly up to 76.8 µM;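 further: HEK 293T cells carrying an RXR-alpha UAS beta-lactamase reporter; nearly all actives have a fitted effect of over 50% in size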
Method in brief: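 Viability read-out for the RXR-alpha agonist qHTS: luminescent CellTiter-Glo signal after 30 min at RT. HEK 293T bla reporter cells, 2% charcoal-stripped FBS, 16 hr compound incubation; tetraoctyl ammonium bromide as cytotoxic control.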

[3] = qHTS assay to identify small molecule antagonists of the retinoid acid receptor (RAR) signaling pathway - cell viability counter screen (AID 1159551); settings: C3RL4 cells viability, ATP luminescence (CellTiter-Glo), 6 h; series mostly up to 92.4 µM; further: nearly all actives have a fitted effect of over 35% in size
Method in brief: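 Seed C3RL4 cells; next day add compound, then retinol to 1 uM final; incubate 6 h at 37 C; add CellTiter-Glo; read luminescence after 30 min at RT.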

[4] = qHTS assay to identify small molecule antagonists of the retinoic acid receptor (RAR) signaling pathway (AID 1159552; further: nearly all actives have a fitted effect of over 50% in size); settings: C3RL4 RARE luciferase reporter, retinol-stimulated, 6 h; series mostly up to 92.4 µM
Method in brief: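 Using a RARE-driven luciferase construct in C3RL4 cells, retinol at 1 uM final provided the agonist stimulus while compounds were co-applied. After 6 hours at 37 C, luminescence was recorded to flag inhibitors of retinol signaling.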
On the % scale 0 is the no-effect control and ±100 the full control effect.

Brc1c(Br)c(Br)c(Br)c(Br)c1Br
inactive: activation [1] 13.1% [at 6.98 µM] | activity change, negative = cytotoxicity [2] 7.53% [at 6.97 µM] | activity change, negative = cytotoxicity [3] -4.22% [at 8.39 µM] | activity, negative = inhibition [4] -18.1% [at 8.39 µM]

ClCCN1CCCC1
inactive: Potency [1] | Potency [2] | Potency [3] | Potency [4]

CCCCCCC(=O)CCCCCC/C=C/C[C@@H](O)[C@H](O)[C@@](N)(CO)C(=O)O
inactive: activation [1] 1.63% [at 15.8 µM] | activity change, negative = cytotoxicity [2] 2.42% [at 15.8 µM] | activity change, negative = cytotoxicity [3] 2.99% [at 19 µM]

COc1cc(CCN)cc(OC)c1OC
inactive: Potency [1] | Potency [2] | Potency [3]

OCC(Cl)CCl (stereo unspecified)
inactive: Potency [1] | Potency [2] | Potency [3]

Cc1cccc2sc3nncn3c12
inactive: Potency [1] | Potency [2] | Potency [3] | Potency [4]

CCCC(C)C1(CC)C(=O)N=C(S)NC1=O (stereo unspecified)
inactive: Potency [1] | Potency [2] | Potency [3] | Potency [4]

CC(Cc1ccccc1)NCCn1cnc2c1c(=O)n(C)c(=O)n2C (stereo unspecified)
inactive: Potency [1] | Potency [2] | Potency [3] | Potency [4]

C(COCC1CO1)OCC1CO1 (stereo unspecified)
inactive: Potency [1] | Potency [2] | Potency [3]

Oc1ccc(Cc2ccc(O)cc2)cc1
inactive: Potency [1] | Potency [2] | Potency [3] | Potency [4]

COC1=CC(=O)O[C@@H](/C=C/c2ccccc2)C1
inactive: Potency [1] | Potency [2] | Potency [3] | Potency [4]

C1CN2CCC1CC2
inactive: Potency [1] | Potency [2] | Potency [3] | Potency [4]

O=C(O)CBr
inactive: Potency [1] | Potency [2] | Potency [3] | Potency [4]

Cc1ccc2cc(C)ccc2c1
inactive: Potency [1] | Potency [2] | Potency [3] | Potency [4]

CCCC(C)(COC(N)=O)COC(N)=O
inactive: Potency [1] | Potency [2] | Potency [3] | Potency [4]
